# The campaign covered roughly 39,000 compounds. About 3,300 (8.5%) were called active. The entries come from a sample that favours actives as a whole.
# Test system: HepG2
# Assay: cytotoxicity call (relative viability < 0.9)
# Conditions: 10 µM
row,Compound,cytotoxicity call
1,COCC#Cc1cnc2c(c1)C(=O)N([C@@H](C)CO)C[C@H](C)[C@H](CN(C)C(C)=O)O2,inactive
2,C[C@@H]1CN([C@H](C)CO)C(=O)c2cc(NS(=O)(=O)c3ccc(F)cc3)ccc2O[C@@H](C)CCCCO[C@H]1CN(C)Cc1ccc(Cl)c(Cl)c1,inactive
3,O=C(N[C@H](c1ccc(F)cc1)c1ccc2ccccc2n1)C1CCN(Cc2cccc(C(F)(F)F)c2)CC1,active
4,C[C@H](CO)N1C[C@H](C)[C@@H](CN(C)S(=O)(=O)c2cn(C)cn2)Oc2c(NC(=O)Nc3ccccc3)cccc2C1=O,inactive
5,N=C(NO)C(=O)Nc1ccccc1,inactive
6,C[C@H]1CN([C@@H](C)CO)S(=O)(=O)c2ccc(-c3cncnc3)cc2O[C@H]1CN(C)C(=O)c1cccc(F)c1,inactive
7,Cc1noc(C)c1NC(=O)N(C)C[C@H]1OCCCC[C@@H](C)Oc2ccc(NS(=O)(=O)c3ccccc3)cc2C(=O)N([C@@H](C)CO)C[C@@H]1C,inactive
8,C[C@H](CO)N1C[C@H](C)[C@H](CN(C)Cc2ccc(-c3ccccc3)cc2)Oc2c(NS(=O)(=O)c3ccc(F)cc3)cccc2C1=O,active
9,C[C@@H]1CCCCO[C@@H](CN(C)S(=O)(=O)c2ccc(Cl)cc2)[C@@H](C)CN([C@@H](C)CO)C(=O)c2cc(NS(=O)(=O)c3ccccc3)ccc2O1,inactive
10,O=C(Nc1ccno1)N1CCOCC1,inactive
11,Cc1noc(C)c1NC(=O)Nc1ccc2c(c1)C(=O)N([C@@H](C)CO)C[C@@H](C)[C@H](CN(C)Cc1ccc(Cl)c(Cl)c1)OCCCC[C@@H](C)O2,active
12,C[C@@H]1CN([C@@H](C)CO)C(=O)c2cccc(NC(=O)Nc3ccccc3)c2O[C@@H]1CN(C)S(=O)(=O)c1cn(C)cn1,inactive
13,COc1ccccc1CNS(C)(=O)=O,inactive
14,O=C1CCOCCN1,inactive
15,C=CCC[C@H](Cc1ccc(F)cc1)C(=O)OC[C@@H](Cc1c[nH]c2ccccc12)NC(=O)[C@@H](CC=C)CC(=O)N[C@@H](CO)Cc1ccccc1,inactive
16,C[C@H]1CN([C@@H](C)CO)C(=O)c2cccc(NC(=O)Nc3ccccc3)c2O[C@@H]1CN(C)Cc1ccc(C(=O)Nc2ccccc2N)cc1,inactive
17,CC(C)N1C[C@H](C)[C@@H](CN(C)Cc2ccc(Cl)c(Cl)c2)Oc2c(cccc2-c2nnc(-c3ccncc3)o2)C1=O,inactive
18,C[C@@H]1CN([C@@H](C)CO)C(=O)c2cc(-c3ccc(C(=O)N(C)C)cc3)cnc2O[C@H]1CN(C)C(=O)CN(C)C,inactive
19,Cc1ccc(S(=O)(=O)Nc2ccc3c(c2)C(=O)N([C@@H](C)CO)C[C@@H](C)[C@H](CN(C)Cc2ccc(Cl)c(Cl)c2)O3)cc1,inactive
20,COc1ccc(S(=O)(=O)Nc2ccc3c(c2)C(=O)N([C@H](C)CO)C[C@@H](C)[C@H](CN(C)Cc2ccc(Oc4ccccc4)cc2)O3)cc1,active

row,Compound,cytotoxicity call
1,CC(C)(C)c1cc(CN)n[nH]1,inactive
2,C[C@@H]1CCCCO[C@H](CN(C)Cc2ccncc2)[C@@H](C)CN([C@H](C)CO)C(=O)c2cc(NC(=O)Nc3ccc4c(c3)OCO4)ccc2O1,inactive
3,C[C@@H]1CN([C@H](C)CO)C(=O)Cc2cc(NC(=O)Nc3ccc(C(F)(F)F)cc3)ccc2O[C@H]1CN(C)C(=O)NC1CCCCC1,inactive
4,C[C@H](CO)N1C[C@H](C)[C@H](CN(C)Cc2ccc(Oc3ccccc3)cc2)Oc2ccc(NS(=O)(=O)c3ccc(Cl)cc3)cc2CC1=O,active
5,C[C@H](CO)N1C[C@H](C)[C@H](CN(C)C(=O)c2ccccc2)OCCCC[C@H](C)Oc2ccc(NC(=O)c3ccccc3)cc2C1=O,inactive
6,O=C(C[C@H]1C[C@H]2c3cc(NC(=O)Nc4ccc(C(F)(F)F)cc4)ccc3O[C@H]2[C@@H](CO)O1)NCCc1ccccc1,inactive
7,COc1ccc2c3c(n(c2c1)C)[C@H](CO)N(C[C@]13CCN(CC1)C(=O)CC1CC1)C(=O)CN1CCOCC1,inactive
8,C[C@H](CO)N1C[C@H](C)[C@@H](CN(C)S(=O)(=O)c2cn(C)cn2)Oc2ccc(NC(=O)CCN3CCOCC3)cc2C1=O,inactive
9,C[C@@H]1CCCCO[C@@H](CN(C)Cc2ccc(C(=O)O)cc2)[C@@H](C)CN([C@@H](C)CO)C(=O)c2cc(NS(=O)(=O)c3ccc(F)cc3)ccc2O1,inactive
10,C[C@@H]1CCCCO[C@@H](CN(C)CC2CCCCC2)[C@@H](C)CN([C@H](C)CO)C(=O)c2cc(NC(=O)C3CCCCC3)ccc2O1,inactive
11,Nc1ncn(C2OC(CO)C(O)C2O)c(=O)n1 (stereo not given),active
12,C[C@@H]1CCCCO[C@@H](CN(C)C(=O)CCCN(C)C)[C@@H](C)CN([C@@H](C)CO)C(=O)c2cc(N(C)C)ccc2O1,inactive
13,C[C@H]1CN([C@@H](C)CO)C(=O)c2cc(NC(=O)CCC(F)(F)F)ccc2O[C@@H]1CN(C)Cc1ccc(Oc2ccccc2)cc1,inactive
14,OC[C@H]1CCCN1CC1CC1,inactive
15,C[C@@H]1CCCCO[C@@H](CN(C)Cc2ccccc2)[C@@H](C)CN([C@@H](C)CO)C(=O)c2cc(NC(=O)NC3CCCCC3)ccc2O1,active
16,C[C@@H]1CN([C@H](C)CO)C(=O)c2cc(NC(=O)CCC(F)(F)F)ccc2O[C@@H](C)CCCCO[C@H]1CN(C)Cc1ccc(Cl)c(Cl)c1,active
17,Cc1ccc(S(=O)(=O)N(c2cccc(-n3cc(CCC(=O)NO)nn3)c2)S(=O)(=O)c2ccc(C)cc2)cc1,active
18,C[C@@H]1CN([C@H](C)CO)C(=O)c2cc(NC(=O)Nc3ccccc3)ccc2O[C@@H](C)CCCCO[C@@H]1CN(C)C(=O)Cc1ccccc1,inactive
19,Cc1ccc(S(=O)(=O)N(C)C[C@H]2OCCCC[C@@H](C)Oc3ccc(NC(=O)Nc4ccc5c(c4)OCO5)cc3C(=O)N([C@@H](C)CO)C[C@H]2C)cc1,inactive
20,COc1ccc2c3c([nH]c2c1)[C@@H](CO)N(C[C@]13CCN(CC1)Cc1ccccc1)C(=O)CN1CCOCC1,inactive

# Source: the antibiotic and cytotoxicity screens of Wong et al. (2023)
